Values joined by “and” are separate entries in the source; they are usually repeats but may differ in a detail not shown here. Identical values can stand only once. Records with an inconclusive call do not appear. Active and inactive are the calls of the source. How the source made its calls: active means hit-call score of the fitted dose curve at least 0.9, where 1 is the maximum; inconclusive means response in the unintended direction; inactive means score below 0.9.
test: CCTE_Shafer_MEA_dev_active_electrodes_number: CCTE's Neural Network Formation Assay for Number of Active Electrodes, Shafer Lab (AID 2284040);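 on AC50: potency for loss of active electrodes versus DMSO so lower counts are hits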
Experimental: CCTE_Shafer_MEA_dev assay is conducted using Axion Biosystems 48 well microelectrode array (MEA) plates and Maestro recording system. Each well of the MEA plate contains a grid of 16 microelectrodes embedded in the culture surface. Electrically active cells, such as neurons, can be cultured over the electrodes, and electrical activity in these cells can be recorded extracellularly. The spontaneous firing of neurons is captured from each electrode on a microsecond timescale providing both temporally and spatially precise data. […] The CCTE_Shafer_MEA_dev assay uses primary cultures of rat cortical neurons. Recordings are made on days post-plating 5, 7, 9 and 12. As these cultures mature over time, neural networks develop functional activity and form cohesive networks in which electrical activity can be highly coordinated. CCTE_Shafer_MEA_dev_active_electrodes_number is 1 of 19 assay components of the CCTE_Shafer_MEA_dev assay. It measures the number of electrodes in a well with a mean firing rate of at least 5 spikes (action potential firings) per minute during a recording in a microelectrode array (MEA) using Axion Biosystems Maestro 768 channel amplifier with the AxIS adaptive spike detector. To collapse across multiple recordings made on days post-plating 5, 7, 9 and 12, the trapezoidal area-under-the-curve of the component is calculated.Data from the assay component CCTE_Shafer_MEA_dev_active_electrodes_number was analyzed into 1 assay endpoint. This assay endpoint, CCTE_Shafer_MEA_dev_active_electrodes_number, was analyzed in the negative analysis fitting direction relative to DMSO as the negative control and baseline of activity. Using a type of functional reporter, gain or loss-of-signal activity can be used to understand electrical activity.
On the day prior to culture, each well was coated thoroughly with 150 uL of 0.05% polyethyleneimine (PEI, Sigma Cat P3143) in 50 mM HEPES (Sigma Cat H7523) at a pH of 8. The plate was incubated at 37C for one hour. PEI was rinsed out with 500 uL of sterile water three times. Plates were stored at 4C until the day of culture. This culture was plated at a seeding density of 1.5 x 10^5 cells/well on a 48-well MEA plate, prepared as described above. Cells were administered via a 25 uL media/laminin ([…]; Sigma Cat L2020-1MG) drop directly onto the microelectrode array, as adding the cells with the laminin results in better attachment than pre-coating with laminin. After 2 hours, an additional 475 uL of cortical media was added and the cells returned to the incubator. Exposure starts at day 0 of plating and is continued over twelve days of network development until the experiment is terminated. Cells are fed with fresh medium on DIV 5 and 9, following the recordings on those days. The entire volume of media in the well is exchanged and any vehicle or compound treatment is renewed. Complete details are found in OP-NHEERL/ISTD/SBB/TJS/2015-03-r0 (available on request, email shafer.tim@epa.gov). Measurement of the electrical activity is non-invasive, and recordings can be made from the same plate over multiple different days of the culture. In cortical neurons, this allows for the measurement of extracellular action potentials over the period during which networks form in the MEA plate.

Compound	outcome	AC50
c1ccc2c(c1)Cc1ccccc1-2	inactive	–
OCCC(F)(F)C(F)(F)C(F)(F)C(F)(F)C(F)(F)C(F)(F)F	inactive	–
c1ccc2cc3c(ccc4ccccc43)cc2c1	inactive	–
CN1CCC[C@H]1c1cccnc1	inactive	–
CC(O)CO (stereo not given)	inactive	–
OCCC(F)(F)C(F)(F)C(F)(F)C(F)(F)C(F)(F)C(F)(F)C(F)(F)C(F)(F)F	inactive	–
C=C(C)C(=O)OCCC(F)(F)C(F)(F)C(F)(F)C(F)(F)C(F)(F)C(F)(F)F	inactive	–
CC1=C(/C=C/C(C)=C/C=C/C(C)=C/C(=O)O)C(C)(C)CCC1	–	15 µM (active)
CC#C[C@]1(O)CC[C@H]2[C@@H]3CCC4=CC(=O)CCC4=C3[C@@H](c3ccc(N(C)C)cc3)C[C@@]21C	–	4.73 µM (active) and 17.8 µM (active)
c1ccc2c(c1)ccc1ccccc12	inactive	–
